ULK1 inh: blocks human autophagy kinase ULK1. O75385. AlphaScreen Atg13 phosphorylation by ULK1, luminescence. inhibition, % at 5.96 µM. 1.9% of 30,000 active; in the data active = inhibition above about 43%;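 also: 0% = median of compound wells and 100% = no enzyme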
* hit, by the source's call. The entries come from a sample that favours hits as a whole.

SMILES	ULK1 inh
CN(C)[C@@H]1C(=O)C(C(N)=O)=C(O)[C@@]2(O)C(=O)C3=C(O)c4c(O)cccc4[C@@](C)(O)[C@H]3[C@H](O)[C@@H]12	50.8*
CN1C[C@H](C(=O)N[C@]2(C)O[C@@]3(O)C4CCCN4C(=O)[C@H](Cc4ccccc4)N3C2=O)C=C2c3cccc4[nH]cc(c34)C[C@H]21 (some centres not stated)	23.1
Cc1ccc(NC2=NCCN2)c(Cl)c1	26.4
N#CC(C#N)=Cc1ccc(N2CCOCC2)o1	-1.9
CN1CCC(Cl)CC1	-28.2
C=CC[C@]1(O)CCC2C3CCC4=CC(=O)CCC4=C3C=C[C@@]21C (some centres not stated)	16.6
O=C1CC2OCC=C3CN4CC[C@]56c7ccccc7N1C5[C@H]2[C@H]3CC46 (some centres not stated)	-11.9
CC[n+]1c(-c2ccccc2)c2cc(N)ccc2c2ccc(N)cc21	62.4*
CC(C)(N)Cc1ccccc1	2.3
CC1=C(C(=O)O)N2C(=O)C(N)C2SC1 (configuration not stated)	-27.6
NCCc1cc(O)c(O)cc1O	90.9*
CNP(=O)(OC)Oc1ccc(C(C)(C)C)cc1Cl (configuration not stated)	-5.4
Oc1ccc(Cl)cc1Cc1ccccc1	-34.3
CCC(Br)(CC)C(=O)NC(N)=O	81.8*
CCCNc1nc(SCCC)nc2c1cnn2CCN	2.5
Oc1cc(Cl)ccc1Oc1ccc(Cl)cc1Cl	44.2*
CCC(CO)NC(=O)[C@@H]1C=C2c3cccc4[nH]cc(c34)C[C@H]2N(C)C1 (some centres not stated)	53.3*
CC12Cc3cn[nH]c3C[C@@H]1CC[C@@H]1[C@@H]2CCC2(C)[C@H]1CC[C@]2(C)O (some centres not stated)	0.2
